Out of some 39,000 compounds screened, about 500 (1.3%) were called active. Many of the other results were omitted from the sample, so actives are more common in it than they were.

The test system of this test is S. aureus RN4220. The test is described as follows: growth inhibition call (relative growth <= 0.2). To be noted: 50 µM.
In the case of `C[C@@H]1CCCCO[C@@H](CN(C)S(=O)(=O)c2cn(C)cn2)[C@@H](C)CN([C@H](C)CO)C(=O)c2cc(NS(=O)(=O)c3cn(C)cn3)ccc2O1`, the growth inhibition call is “inactive”. For the compound `C[C@@H]1CN([C@H](C)CO)C(=O)c2cccc(NC(=O)CCCCCC(=O)Nc3ccccc3N)c2O[C@@H]1CN(C)Cc1ccc(-c2ccccc2)cc1`, the growth inhibition call is “inactive”.

Consider `CC(NCCCc1cccc(C(F)(F)F)c1)c1cccc2ccccc12.Cl` (stereo unspecified), for which the growth inhibition call is “active”. For `CC(C)NC(=O)Nc1ccc2c(c1)C(=O)N([C@H](C)CO)C[C@@H](C)[C@@H](CN(C)Cc1ccc(Cl)c(Cl)c1)OCCCC[C@H](C)O2`, the growth inhibition call is “inactive”. In the case of `C[C@@H]1CCCCO[C@H](CN(C)S(=O)(=O)c2cn(C)cn2)[C@H](C)CN([C@H](C)CO)C(=O)c2cc(NS(=O)(=O)c3ccccc3)ccc2O1`, the growth inhibition call was “inactive”. On to `CC1CCc2cc(F)cc3c(=O)c(C(=O)O)cn1c23` (stereo unspecified), for which the growth inhibition call was “active”. Turning to `C[C@@H]1CN([C@@H](C)CO)C(=O)Cc2cc(NC(=O)Nc3ccc(F)cc3)ccc2O[C@@H]1CN(C)Cc1ccc(C(=O)Nc2ccccc2N)cc1`, the growth inhibition call was “inactive”.

As for `CCC1OC(=O)CC(O)C(C)C(OC2OC(C)C(O)C(N(C)C)C2O)C(CCN2CC(C)CC(C)C2)CC(C)C(=O)C=CC(C)=CC1COC1OC(C)C(O)C(OC)C1OC` (stereo unspecified), the growth inhibition call was “active”. In the case of `C[C@@H]1CN([C@@H](C)CO)C(=O)c2c(c3ccccc3n2C)-c2ccccc2CO[C@@H]1CN(C)Cc1cccc(C(F)(F)F)c1`, the growth inhibition call is “inactive”. Under `CC(C)c1onc(-c2c(Cl)cccc2Cl)c1COc1ccc(C=Cc2cccc(C(=O)O)c2)c(Cl)c1` stands “inactive”; under `O=C(C[C@@H]1CC[C@H](NC(=O)Cc2ccccn2)[C@H](CO)O1)NCCCN1CCOCC1`, “inactive”; under `C[C@@H]1CCCCO[C@H](CN(C)CC2CC2)[C@H](C)CN([C@H](C)CO)C(=O)c2cc(NC(=O)Nc3ccc(C(F)(F)F)cc3)ccc2O1`, “active”.

Turning to `CCS(=O)(=O)Nc1ccc2c(c1)C(=O)N(C)[C@H]1CC[C@@H](CC(=O)NCc3ccc(OC)cc3)O[C@@H]1CO2`, the growth inhibition call was “inactive”.

As to `C=C(NC(=O)C(=C)NC(=O)c1csc(C2=NC3c4csc(n4)C4NC(=O)c5csc(n5)C(C(C)(O)C(C)O)NC(=O)C5CSC(=N5)C(=CC)NC(=O)C(C(C)O)NC(=O)c5csc(n5)C3(CC2)NC(=O)C(C)NC(=O)C(=C)NC(=O)C(C)NC(=O)C(C(C)CC)NC2C=Cc3c(C(C)O)cc(nc3C2O)C(=O)OC4C)n1)C(N)=O` (stereo unspecified), the growth inhibition call was “active”. Consider `C[C@@H]1CN([C@@H](C)CO)C(=O)Cc2cc(NS(=O)(=O)c3cccs3)ccc2O[C@H]1CN(C)S(C)(=O)=O`, for which the growth inhibition call is “inactive”. To `Cc1ccc(S(=O)(=O)N(C)C[C@@H]2OCCCC[C@@H](C)Oc3ccc(NC(=O)Nc4ccc(F)cc4)cc3C(=O)N([C@H](C)CO)C[C@H]2C)cc1` belongs “inactive”; to `CCOC(=O)[C@H]1CN(C(C)(C)C)C(=O)C1=O`, “inactive”. Turning to `Cc1noc(C)c1S(=O)(=O)Nc1cccc2c1O[C@@H](CN(C)S(=O)(=O)c1ccccc1)[C@@H](C)CN([C@H](C)CO)C2=O`, the growth inhibition call was “inactive”. As to `COc1ccc(NC(=O)Nc2ccc3c(c2)C(=O)N([C@H](C)CO)C[C@@H](C)[C@@H](CN(C)Cc2ccc(C(=O)Nc4ccccc4N)cc2)O3)cc1`, the growth inhibition call is “inactive”. As for `C[C@@H]1CN([C@H](C)CO)C(=O)CCCn2nncc2CO[C@H]1CN(C)C(=O)Nc1cccc(C(F)(F)F)c1`, the growth inhibition call is “active”. Under `CN(CCCCCCCCCCN(C)C(=O)Oc1cccc([N+](C)(C)C)c1)C(=O)Oc1cccc([N+](C)(C)C)c1` stands “active”; under `Cc1ccc(S(=O)(=O)N(C)C[C@@H]2Oc3ccc(N(C)C)cc3CC(=O)N([C@@H](C)CO)C[C@@H]2C)cc1`, “inactive”; under `C[C@@H]1CN([C@H](C)CO)C(=O)CCCn2cc(nn2)CO[C@H]1CN(C)S(C)(=O)=O`, “inactive”. Turning to `O=C(Nc1cc(Cl)ccc1Cl)c1cc(Cl)ccc1NS(=O)(=O)c1ccc(Cl)c([N+](=O)[O-])c1`, the growth inhibition call is “active”.

In the case of `CC1(C)S[C@@H]2[C@H](NC(=O)C3(N)CCCCC3)C(=O)N2[C@H]1C(=O)O`, the growth inhibition call was “active”. For the compound `C=CC[C@@H](CC(=O)NCCO)C(=O)NCCOC(=O)[C@H](CC=C)NC(=O)OCC1c2ccccc2-c2ccccc21`, the growth inhibition call was “inactive”. Consider `CN1CCN(CC#N)C(=O)C12CCN([C@H]1CCOC1)CC2`, for which the growth inhibition call was “inactive”. To `COC(=O)/C=C/c1cn([C@H]2OC[C@@H](CO)[C@@H]2O)c(=O)[nH]c1=O` belongs “inactive”. For `CO[C@H]1CN(C)C(=O)c2cc(NS(=O)(=O)CC(F)(F)F)ccc2OC[C@@H](C)N(C(=O)NC(C)C)C[C@H]1C`, the growth inhibition call was “inactive”. For the compound `CC1(C)[C@H](C(=O)O)N2C(=O)C[C@H]2S1(=O)=O`, the growth inhibition call was “inactive”.

Regarding `Cc1cc2nc3ccc(N(C)C)cc3[s+]c2cc1N.[Cl-]`, the growth inhibition call is “inactive”. Consider `COc1ccc2c3c([nH]c2c1)[C@@H](CO)N(C[C@]13CN(CC2CCCCC2)C1)C(=O)Nc1cccc(c1)F`, for which the growth inhibition call was “inactive”.

For the compound `COc1ccc(S(=O)(=O)Nc2ccc3c(c2)CC(=O)N([C@H](C)CO)C[C@H](C)[C@@H](CN(C)S(=O)(=O)c2cn(C)cn2)O3)cc1`, the growth inhibition call is “inactive”. To `COc1cccc2c1C(=O)c1c(O)c3c(c(O)c1C2=O)C[C@@](O)(C(=O)CO)C[C@@H]3O[C@H]1C[C@H](N)[C@@H](O)[C@H](C)O1` belongs “active”. To `O=C(Cn1cc(CN2C(=O)COC[C@H]2c2ccccc2)nn1)N1CCC2(CC1)C(=O)NCN2c1ccccc1` belongs “inactive”; to `Nc1ccc(/C=C/C(=O)NCc2cc3cc(-c4ccc(C(=O)N5CCC(F)(F)CC5)cc4)cc(-c4ccc(F)cc4)c3o2)cn1`, “inactive”. `C[C@@H]1CN([C@H](C)CO)C(=O)c2c(c3ccccc3n2C)-c2ccccc2CO[C@@H]1CN(C)Cc1ccc(C(=O)O)cc1`: the growth inhibition call was “inactive”. Regarding `C[C@@H]1CN([C@H](C)CO)C(=O)c2cc(NC(=O)Nc3ccc(F)cc3)ccc2O[C@@H](C)CCCCO[C@H]1CN(C)Cc1ccccc1`, the growth inhibition call was “inactive”. In the case of `C[C@@H]1CN([C@H](C)CO)S(=O)(=O)c2ccc(C#C[C@@H](C)O)cc2O[C@@H]1CN(C)C(=O)c1ccncc1`, the growth inhibition call is “inactive”.

Consider `COc1cc(-c2cc(=O)c3c(=O)cc(-c4ccc(O)c(OC)c4)n(CCc4ccccc4)c3s2)ccc1O`, for which the growth inhibition call was “inactive”. For the compound `Cc1ccc(S(=O)(=O)N(C)C[C@H]2Oc3c(NS(=O)(=O)c4cn(C)cn4)cccc3C(=O)N([C@@H](C)CO)C[C@H]2C)cc1`, the growth inhibition call was “inactive”. Consider `CC(C)(Sc1cc(C(C)(C)C)c(O)c(C(C)(C)C)c1)Sc1cc(C(C)(C)C)c(OC(=O)CCC(=O)O)c(C(C)(C)C)c1`, for which the growth inhibition call is “inactive”. To `C[C@@H]1CCCCO[C@H](CN(C)S(=O)(=O)c2cn(C)cn2)[C@H](C)CN([C@H](C)CO)C(=O)c2cc(N(C)C)ccc2O1` belongs “inactive”; to `C[C@@H]1CN([C@H](C)CO)C(=O)c2cccc(NS(C)(=O)=O)c2O[C@H]1CN(C)C(=O)Nc1ccccc1`, “inactive”. In the case of `O=C1OC(c2cc(I)c(O)c(I)c2)(c2cc(I)c(O)c(I)c2)c2ccccc21`, the growth inhibition call was “inactive”. `C[C@@H]1CN([C@@H](C)CO)C(=O)c2cc(NC(=O)Nc3ccc(C(F)(F)F)cc3)ccc2O[C@@H](C)CCCCO[C@@H]1CN(C)S(=O)(=O)c1cn(C)cn1`: the growth inhibition call is “inactive”.

For the compound `COCCNC(=O)C[C@@H]1C[C@H]2c3cc(NS(C)(=O)=O)ccc3O[C@H]2[C@@H](CO)O1`, the growth inhibition call was “inactive”. For `C=CCOC(=O)[C@H]1[C@@H]2C(=O)O[C@@H](c3ccccc3)[C@@H](c3ccccc3)N2[C@@H](c2ccc(OCCOC(=O)[C@H]3C[C@H]4C(=O)N[C@@H](CC(C)C)C(=O)N4[C@H]3c3cccc(OCCO)c3)cc2)[C@]12C(=O)Nc1ccc(I)cc12`, the growth inhibition call is “inactive”. To `CCc1nc2ccc(C(=O)N3CCN(S(=O)(=O)CC)CC3)cn2c1N(C)Cc1ccc(Cl)cc1` belongs “inactive”; to `Cc1noc(C)c1S(=O)(=O)Nc1ccc2c(c1)CC(=O)N([C@H](C)CO)C[C@@H](C)[C@@H](CN(C)Cc1ccncc1)O2`, “inactive”. Consider `CO[C@@H]1CN(C)C(=O)c2cc(NS(C)(=O)=O)ccc2OC[C@@H](C)N(C(=O)C2CCCCC2)C[C@H]1C`, for which the growth inhibition call is “inactive”. `CO/N=C(\C(=O)N[C@@H]1C(=O)N2C(C(=O)O)=C(C[n+]3ccn4ncccc43)CS[C@H]12)c1nsc(N)n1`: the growth inhibition call was “inactive”.

Consider `Cn1cnc(S(=O)(=O)N2CC[C@H]3NC(=O)C[C@H]32)c1`, for which the growth inhibition call was “inactive”. As to `C[C@H]1CN([C@@H](C)CO)C(=O)CCCn2nncc2CO[C@@H]1CN(C)S(=O)(=O)c1ccc2c(c1)OCCCO2`, the growth inhibition call is “inactive”. Under `C[C@H](CO)N1C[C@H](C)[C@H](CN(C)C(=O)Nc2ccc(F)cc2)OCc2ccccc2-c2ccccc2C1=O` stands “inactive”. With `C[C@@H]1CN([C@H](C)CO)C(=O)c2cccc(NS(=O)(=O)c3ccccc3)c2O[C@H]1CN(C)C(=O)Nc1cccc2ccccc12`, the growth inhibition call was “inactive”. In the case of `COCC#Cc1cnc2c(c1)C(=O)N([C@H](C)CO)C[C@H](C)[C@@H](CN(C)S(=O)(=O)c1cn(C)cn1)O2`, the growth inhibition call was “inactive”.

With `COc1ccc(CN(C)C[C@@H]2Oc3ccc(NS(C)(=O)=O)cc3CC(=O)N([C@@H](C)CO)C[C@H]2C)cc1`, the growth inhibition call is “inactive”. With `C[C@H]1CN([C@@H](C)CO)C(=O)CCCn2nncc2CO[C@@H]1CN(C)C(=O)Nc1cccc(C(F)(F)F)c1`, the growth inhibition call is “inactive”. As for `C[C@H](CO)N1C[C@H](C)[C@H](CN(C)Cc2ccc(Oc3ccccc3)cc2)Oc2ccc(NS(=O)(=O)c3ccc(F)cc3)cc2CC1=O`, the growth inhibition call was “inactive”. `Cc1ccc(S(=O)(=O)Nc2ccc3c(c2)C(=O)N([C@H](C)CO)C[C@@H](C)[C@@H](CN(C)C(=O)CCC(F)(F)F)OCCCC[C@H](C)O3)cc1`: the growth inhibition call was “inactive”. For the compound `CCn1cc(C(=O)O)c(=O)c2cc(F)c(N3CCNCC3)nc21`, the growth inhibition call is “inactive”. Take `CO[C@@H]1CN(C)C(=O)c2cc(NS(=O)(=O)c3ccccc3C)ccc2OC[C@@H](C)N(S(C)(=O)=O)C[C@H]1C`: the growth inhibition call was “inactive”.

For `COc1ccccc1[C@@H](NC(=O)C1CCN(CCOc2ccc(Cl)cc2Cl)CC1)c1ccccn1`, the growth inhibition call is “inactive”. Turning to `COc1ccc(NC(=O)N(C)C[C@H]2Oc3ccc(NC(=O)C4CC4)cc3C(=O)N([C@@H](C)CO)C[C@@H]2C)cc1`, the growth inhibition call was “inactive”. Regarding `C[C@H](CO)N1C[C@H](C)[C@H](CN(C)Cc2ccc(C(F)(F)F)cc2)Oc2ccc(NS(=O)(=O)c3ccc(Cl)cc3)cc2C1=O`, the growth inhibition call was “inactive”. With `C[C@@H]1CN([C@H](C)CO)C(=O)c2ccccc2-c2ccccc2CO[C@@H]1CN(C)Cc1ccccc1C(F)(F)F`, the growth inhibition call was “inactive”. To `CN[C@@H]1[C@H](O[C@H]2[C@H](O[C@H]3[C@H](O)[C@@H](O)[C@H](NC(=N)N)[C@@H](O)[C@@H]3NC(=N)N)O[C@@H](C)[C@]2(O)C=O)O[C@@H](CO)[C@H](O)[C@H]1O` belongs “inactive”; to `C[C@H](CO)N1C[C@H](C)[C@H](CN(C)C(=O)CN(C)C)Oc2cc(C#Cc3ccccc3)ccc2S1(=O)=O`, “active”. For the compound `Cc1cccc2c3c(ccc12)C1=C(C(=O)C3=O)C(C)CO1` (stereo unspecified), the growth inhibition call was “active”. As to `CCOC(=O)Nc1ccc(C)s1`, the growth inhibition call is “inactive”.

Source of the values: the antibiotic and cytotoxicity screens of Wong et al. (2023).
